Measurements as given in PubChem BioAssay (EPA / NIEHS).
Activity calls are given as the source filed them. How the source made its calls: active means hit-call score of the fitted dose curve at least 0.9, where 1 is the maximum; inactive means score below 0.9.

experiment: IUF_NPC2b_neuronal_migration_120hr: Leibniz Research Institute for Environmental Medicine (IUF) 120-hour Neural Progenitor Cell Migration Assay for Neuron Migration (NPC2b) (AID 2284300)
Procedure: IUF_NPC2-5 is a cell-based, multiplexed assay that uses hNPC, a human primary neural progenitor cells, with measurements taken at 72 or 120 hours after chemical dosing in a 96-well plate. Human neural progenitor cells (hNPC) are generated from human fetal brain cortex at gestational week (GW) 16-19. In the neural progenitor cell migration and differentiation assay (NPC2-5), hNPCs grown as spheres are plated on an extracellular matrix and migrate and differentiate out of the sphere core. The processes radial glia migration, neuronal and oligodendrocyte migration as well as neuronal differentiation, neuronal morphology and oligodendrocyte differentiation are studied using automated phase contrast imaging and automated fluorescence imaging in combination with high content image analysis. In parallel, the cell viability is assessed using an alamar blue viability assay and the cytotoxicity using a lactate dehydrogenase dependent membrane integrity assay.IUF_NPC2b_neuronal_migration_120hr is one of 12 assay components measured from the IUF_NPC2-5 assay. Neuronal migration distance at 120 hr is the mean distance of all neurons from the edge of the sphere core to each individual neuron (see IUF_NPC3_neuronal_differentiation_120hr). Neuronal migration is normalized to radial glia migration distance at 120 hr.Data from the IUF_NPC2b_neuronal_migration_120hr component was analyzed at the endpoint IUF_NPC2b_neuronal_migration_120hr in the positive analysis fitting direction relative to DMSO as the negative control and baseline of activity. Using a type of migration reporter, gain or loss-of-signal activity can be used to understand developmental effects.
Culture protocol: After the cell expansion period the cells are cultured for up to four weeks in which they are passaged every week as described in 3.6. Between one to three days after passaging spheres at a size of 0.3 mm are picked for the test method. For the assessment of neural progenitor cell migration and differentiation, the spheres are plated on poly-D-lysine/laminin coated 96-well flat bottom plates in differentiation medium (N2) to initiate migration and differentiation. Thereby one 0.3 mm big sphere is plated in the middle of a well. The differentiation medium consists of DMEM and Ham's F12 at a ratio of 3 to 1 supplemented with 1% N2 and 1% penicillin and streptomycin. Within 5 days NPCs radially migrate out of the sphere core and differentiate into radial glia cells (nestin positive), neurons (TUBB3 positive), oligodendrocytes (O4 positive) and astrocytes (GFAP positive). Cultivation during the test method is performed at 37C and 5% CO2 at a ph of 7.2-7.6.Exposure: 0.3 mm big hNPC are plated in the already prepared test conditions. Exposure starts at day 0 of differentiation and is continued over five days of differentiation until the experiment is terminated. Cells are fed with fresh medium at day 3 of differentiation. Therefore, half of the test condition solution (e.g. solvent control or compound dilution) is replaced by freshly prepared test condition solution.Test Method: Migration distance and cytotoxicity is determined after 72 hours based on brightfield images of each well. The assay is terminated by the assessment of cell viability and cytotoxicity as well as cell fixation after 120 h. Immunocytochemistry is performed for Hoechst positive nuclei, TUBB3 positive neurons and O4 positive oligodendrocytes. On the ICC images, migration after 120 hours, neuronal and oligodendrocyte number, neuronal morphology and neuron/oligodendrocyte specific migration is assessed. immunocytochemical staining (ICC) generates an image for each sphere. The plates are scanned using an automated high content imaging device and all nuclei and their positions are determined automatically based on their intensity and size. Images are imported to the Omnisphero software to run the image analysis that measures the following endpoints. […]

SMILES	outcome
Cc1c(COC(=O)[C@@H]2[C@H](/C=C(\Cl)C(F)(F)F)C2(C)C)cccc1-c1ccccc1	inactive
C=C(C)CN(CC)c1c([N+](=O)[O-])cc(C(F)(F)F)cc1[N+](=O)[O-]	inactive
CNC(=O)Oc1cccc2ccccc12	inactive
CCOP(=O)(OCC)Oc1nc(Cl)c(Cl)cc1Cl	inactive
CCSC(=O)N1CCCCCC1	inactive
CO/N=C(/C1=NOCCO1)c1ccccc1Oc1ncnc(Oc2ccccc2Cl)c1F	inactive
CS(=O)(=O)c1cc(C(F)(F)F)ccc1C(=O)c1cnoc1C1CC1	inactive
CC(C)(C)C(=O)C(Oc1ccc(Cl)cc1)n1cncn1 (stereo unspecified)	inactive
O=C(Nc1ccccc1-c1ccc(Cl)cc1)c1cccnc1Cl	inactive
COP(=S)(OC)SCn1nnc2ccccc2c1=O	inactive
CN/C(=N\[N+](=O)[O-])NCc1cnc(Cl)s1	inactive
COC(=O)N(C(=O)N1CO[C@@]2(C(=O)OC)Cc3cc(Cl)ccc3C2=N1)c1ccc(OC(F)(F)F)cc1	inactive
CS(=O)(=O)c1ccc(C(=O)C2C(=O)CCCC2=O)c([N+](=O)[O-])c1	inactive
CCNC(=O)NC(=O)C(C#N)=NOC	inactive
N#CN=C1SCCN1Cc1ccc(Cl)nc1	inactive
CC1(C)C(C=C(Cl)Cl)C1C(=O)OC(C#N)c1cccc(Oc2ccccc2)c1 (stereo unspecified)	inactive
